Screens deposited in PubChem BioAssay by several laboratories.
aSyn 5UTR inh – MLPCN primary screen, SNCA 5' untranslated region; alpha-synuclein 5'UTR reporter, inhibitor activity; inhibition, % (tested at 7.5 µM); hit rate 0.82% among 300,000; AID 1813, 2009; in the data active means inhibition above about 60%;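 further: H4 neuroglioblastoma cells stably carrying SNCA 5'UTR luciferase fusion; 0% = DMSO wells and 100% = positive control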
APP 5UTR inh – inhibitors of APP translation via 5'UTR reporter, primary screen, APP 5'UTR luciferase, SH-SY5Y cells; SH-SY5Y APP 5'UTR-luciferase reporter, luminescence; inhibition, % at 2 µM; AID 1285, 2008; hit rate 0.82% among 190,000;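 active means inhibition above a set limit, derived from the sample mean plus 3 SD, cut at about 45% in these data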
Ba/F3 V617F tox – reduced viability of JAK2V617F-dependent Ba/F3 cells, primary screen, JAK2V617F inhibitor project, cell-based, Ba/F3 EpoR-JAK2V617F, luminescence. ATP luminescence. inhibition, % at 5.6 µM. hit rate 1.1% among 220,000. AID 1446, 2008;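 active means inhibition above the campaign mean plus 3 SD over all tested compounds, cut at about 24% in these data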;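 further: cytokine-independent growth of Ba/F3 cells driven by EpoR plus mutant JAK2; 0% = DMSO-treated cells and 100% = JAK inhibitor I control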
KLF5 inh – KLF5 expression inhibitors, primary screen, DLD-1 cells, luminescence | hit rate 0.23% among 290,000 | AID 1700, 2009 | DLD-1 KLF5 promoter-luciferase reporter | inhibition, % at 5 µM;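 active means inhibition above a per-plate limit of that plate's mean compound inhibition plus 3 SD, cut at about 60% in these data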;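 further: 0% = DMSO wells and 100% = LY294002 at 200 µM; higher means less KLF5 promoter-driven luciferase light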
BaF3 parental – parental Ba/F3 cell viability inhibition, counter-screen for JAK2V617F inhibitor project, murine pro-B, CellTiter-Glo luminescence; CellTiter-Glo ATP luminescence; inhibition, % at 5.6 µM; hit rate 1.1% among 220,000; AID 1486, 2009;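 active means inhibition above a per-campaign cutoff, the mean inhibition of all tested compounds plus 3 SD, cut at about 27% in these data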;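 further: 0% = DMSO wells and 100% = JAK Inhibitor I control wells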
IEC-6 cytotox – cytotoxicity in IEC-6 intestinal epithelial cells, primary screen, cytotoxicity control for KLF5 inhibitor project, cell-based, luminescence | IEC-6 cytotoxicity, luminescence viability | inhibition, % at 5 µM | hit rate 0.78% among 290,000 | AID 1825, 2009; in the data active means inhibition above about 22%;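 further: 0% = plate median of test compound wells and 100% = cytotoxic reference compound wells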
BaF3 parental 2 – parental Ba/F3 cell viability inhibition, counter-screen for JAK2V617F inhibitor project, murine pro-B, CellTiter-Glo luminescence; shares compounds with Ba/F3 V617F tox; AID 1520, 2009; inhibition, % at 5.6 µM; cells kept alive by added IL-3; hit rate 31% among 580;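 active means cell growth inhibition above the hit limit set in the earlier mutant JAK2 cell screen, cut at about 27% in these data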;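 further: plate controls were DMSO-treated cells for no effect and JAK Inhibitor I control wells for full effect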
JAK2V617F conf – viability loss in Ba/F3 EpoR-JAK2V617F cells, confirmation, JAK2V617F inhibitor project, cell-based, luminescence, triplicate. shares compounds with Ba/F3 V617F tox. inhibition, % at 5.6 µM. hit rate 66% among 580. CellTiter-Glo luminescence;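 active means mean inhibition above the hit cutoff derived in the earlier primary screen, cut at about 25% in these data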;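 further: 0% = DMSO-treated cells and 100% = JAK inhibitor I control wells; higher means lower luminescence from reduced cell ATP and viability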
Starred values were filed as active, the others as inactive; / = no result shown. Sampled rows, rich in hits. Any-hit rate of the full collection: about 2.2%.

SMILES	aSyn 5UTR inh	APP 5UTR inh	Ba/F3 V617F tox	KLF5 inh	BaF3 parental	IEC-6 cytotox	BaF3 parental 2	JAK2V617F conf
O=C(N/N=C/c1ccc[nH]1)c1ccc(COc2cccc3cccnc23)cc1	104*	46*	87*	-22	80*	39*	/	/
CC(=O)c1ccc(NC(=O)CSc2nnc(NC(=O)C3CC3)s2)cc1	9	/	/	-28	/	-5	/	/
Cc1ccc(N(CC(O)CN2C(=O)NC(C)(C)C2=O)S(=O)(=O)c2ccc(C)cc2)cc1 (stereo not drawn)	-16	/	25*	1	2	1	0	-1
Fc1ccccc1/C=C/c1ccc2ccccc2n1	35	-196	0	-129	5	2	/	/
Cc1ccccc1N/C(=N/S(=O)(=O)c1cc(F)ccc1F)c1ccccc1	0	/	/	-1	/	-2	/	/
O=C(Oc1cccc2c(O)cccc12)c1ccccc1	3	-11	24*	12	12	-10	12	67*
O=C(N/N=C/c1cc([N+](=O)[O-])ccc1O)c1cccc2cc[nH]c12	68*	/	34*	46	3	11	6	28*
COc1ccc(C(C)=O)cc1COC(=O)c1ccc(N)c([N+](=O)[O-])c1	18	6	-4	2	-3	31*	/	/
N#Cc1ccccc1S(=O)(=O)N1CCN(c2cnccn2)CC1	9	-2	-2	-1	-5	-3	/	/
CCOC(=O)N1CCN(c2c(F)cc3[nH]c(=S)[nH]c3c2Br)CC1	13	15	28*	-27	12	6	7	25*
COc1cccc(F)c1C(C[N+](=O)[O-])c1c(N)n(C)c(=O)n(C)c1=O (stereo not drawn)	-19	/	63*	7	6	9	2	92*
Clc1ccc2nc(SCc3nnc(-c4ccccc4)o3)[nH]c2c1	7	-8	-4	6	4	4	/	/
Fc1ccc(CSc2ncnc3sc4c(c23)CCCC4)cc1	36	-3	99*	-27	2	-4	-3	0
CCCCn1c(N)c(N(CCOC)C(=O)c2cc(-c3ccc(F)cc3)nc3ccccc23)c(=O)[nH]c1=O	-1	/	/	/	/	/	/	/
COC(=O)c1cn(NC(=O)c2cc([N+](=O)[O-])ccc2F)c(=O)c2ccccc12	3	23	36*	32	24	6	41*	97*
COC(=O)c1sccc1Oc1c(Cl)cccc1[N+](=O)[O-]	-11	-10	-4	1	0	9	/	/
CCCc1nc([N+](=O)[O-])c(S(=O)(=O)c2ccccc2)n1CC(C)C	-18	10	29*	-16	4	13	-4	33*
CCS(=O)(=O)Nc1ccc(C2=NN(S(=O)(=O)CC)C(c3cccs3)C2)cc1 (stereo not drawn)	-21	/	/	-27	/	-2	/	/
COc1ccc(-c2ccc3nnc(SCC(N)=O)n3n2)cc1	11	-27	4	-6	7	3	/	/
O=C(CN1C(=O)c2ccccc2S1(=O)=O)c1ccccc1	/	3	-5	14	0	4	/	/
CCc1cc(=O)oc2cc(C)cc(OC(C)C(=O)NCc3ccccn3)c12 (stereo not drawn)	-1	/	/	-6	/	-1	/	/
CN=c1scc(-c2cccs2)n1/N=C/c1ccc(O)c(O)c1O	0	21	-2	-139	2	-5	/	/
CCOC(=O)c1ccc(NC(=O)NCCc2ccccc2OC)cc1	8	-27	64*	-1	0	-2	-6	-10
O=C(N/N=C/c1cc2c3c(c1O)CCCN3CCC2)c1ccccc1O	104*	85*	35*	5	5	-5	95*	96*
[O-][n+]1ccccc1SCc1ccccc1	2	/	/	/	/	/	/	/
SMILES	aSyn 5UTR inh	APP 5UTR inh	Ba/F3 V617F tox	KLF5 inh	BaF3 parental	IEC-6 cytotox	BaF3 parental 2	JAK2V617F conf
CCOC(=O)c1c(NC(=O)C(C)N2CCN(C(=O)c3ccco3)CC2)sc2c1CCCC2 (stereo not drawn)	43	-1	28*	4	4	-4	-5	-11
Nc1ccc2c(c1)C(=O)C(=O)c1ccccc1-2	130*	88*	44*	-58	14	5	107*	99*
Cc1ccc(OCCC(=O)OCC(=O)NCCc2ccc(Cl)cc2)cc1	2	/	/	/	/	/	/	/
Cc1c(Cc2ccccc2)c(=O)oc2c(O)c(O)ccc12	-23	-4	44*	-3	1	4	2	64*
COc1ccc(-c2nc(CS(=O)CC(=O)N3CCN(C)CC3)c(C)o2)cc1 (stereo not drawn)	-2	/	/	-24	/	-2	/	/
COc1ccc(C(=O)/C=C/Nc2ccc(S(=O)(=O)Nc3cccc(C(C)=O)c3)cc2)cc1	-12	6	31*	5	14	-1	8	30*
CCCc1nc2n[nH]c(N)c2c2c1CCCC2	43	-14	25*	-2	3	3	-1	39*
COc1ccc(NC(=O)CN(C)C(=O)CNC(=O)c2cccs2)cc1	1	/	/	-15	/	4	/	/
COc1ccc(Nc2nc(N3CCCC3)nc3ccccc23)c(OC)c1	-81	36	47*	-27	18	10	6	11
CCOC(=O)c1ccc(NC(=O)NCc2ccccc2OC)cc1	28	-25	6	-11	3	5	/	/
COc1ccc(CO[C@@H]2O[C@H](CO)[C@@H](O)[C@H](O)[C@H]2NC(C)=O)cc1OC	8	/	/	-8	/	0	/	/
CC(=O)c1cc(C(=O)c2ccccc2)sc1Nc1ccccc1	-58	-13	3	-3	6	8	/	/
Cc1ccc(C)c(Sc2ccc(NC(=O)CCl)cc2)c1	-14	60*	50*	-14	4	6	7	86*
Cc1ccccc1C(=O)NC1CC2CCCC(C1)N2Cc1ccc(Cl)cc1 (stereo not drawn)	-3	/	/	-19	/	7	/	/
CCc1ccc2nc(Nc3nc(COC)cc(=O)[nH]3)nc(C)c2c1	-2	9	-2	-30	3	3	/	/
CCOc1ccc(NC2=C(OC)C(=O)c3ccccc3C2=O)cc1	-94	7	-1	-22	11	-2	/	/
COc1ccc(CCN(C)C(=O)C2CCN(Cc3cccc(OC)c3OC)CC2)cc1OC	26	-22	31*	-23	-1	2	-1	-2
